Bioassay records as filed in PubChem.
Yp Topo-I inh: Yersinia pestis topoisomerase I inhibitors, primary screen, biochemical, cleavage product accumulation, plate reader, single point. Y. pestis Topo-I cleavage product accumulation. DNA topoisomerase I (Yersinia pestis CO92). hit rate 0.064% among 360,000. activity, % at 10 µM; in the data active = activity above about 50%, passing the limit was not always enough
TcdB inh: TcdB glycohydrolase inhibitors, primary screen, biochemical, single point, plate reader; Toxin B (Clostridioides difficile), P18177; TcdB glycohydrolase enzymatic assay; inhibition, % at 9.99 µM; hit rate 0.24% among 350,000; AID 652162, 2013; in the data active = inhibition above about 10%
PrPC surface inh: inhibitors of human cell surface prion protein PrPC, primary screen, cell-based, TR-FRET | Major prion protein (Homo sapiens), P04156 | TR-FRET read-out | inhibition, % at 13.8 µM | hit rate 0.43% among 370,000 | AID 720596, 2013; in the data active = inhibition above about 24%
FBA Mtb inh: Mtb FBA enzyme inhibitors, primary screen, biochemical, fluorescence, strain H37Rv | Fructose-bisphosphate aldolase (Mycobacterium tuberculosis (strain ATCC 25618 / H37Rv)), … | purified M. tuberculosis FBA, fluorescence read-out | inhibition, % at 1 µM | hit rate 2.3% among 360,000
Target sequence (P9WQA3 whole entry, looked up): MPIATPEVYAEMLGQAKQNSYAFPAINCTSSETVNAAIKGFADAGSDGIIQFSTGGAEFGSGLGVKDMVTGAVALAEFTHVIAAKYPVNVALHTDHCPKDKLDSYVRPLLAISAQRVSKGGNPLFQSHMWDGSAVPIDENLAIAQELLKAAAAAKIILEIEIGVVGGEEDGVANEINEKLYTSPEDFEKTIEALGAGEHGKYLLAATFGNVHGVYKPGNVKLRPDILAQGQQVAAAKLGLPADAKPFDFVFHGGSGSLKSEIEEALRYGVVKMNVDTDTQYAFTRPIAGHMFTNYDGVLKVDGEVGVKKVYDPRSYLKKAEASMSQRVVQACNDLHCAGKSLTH
GDH-TPI counter-1: GDH-TPI coupling enzyme inhibitors, primary screen, artefact control for M. tuberculosis FBA inhibitor project, biochemical, absorbance, full deck; GDH-TPI coupled enzyme counterscreen, NADH absorbance; AID 588335, 2011; hit rate 1.2% among 360,000; inhibition, % at 4.8 µM; in the data active = inhibition above about 30%
Mtb FBA confirm: M. tuberculosis aldolase blockers, biochemical, fluorescence, strain H37Rv, confirmation; shares compounds with FBA Mtb inh; purified M. tuberculosis FBA, fluorescence read-out; inhibition, % at 1 µM; hit rate 78% among 5,600; AID 651616, 2012
GDH-TPI counter-2: GDH-TPI coupling enzyme inhibitors, artefact control for M. tuberculosis FBA inhibitor project, biochemical, fluorescence, high throughput | GDH-TPI coupled enzyme counterscreen | shares compounds with FBA Mtb inh | AID 652141, 2013 | hit rate 81% among 5,600 | inhibition, % at 1 µM; in the data active = inhibition above about 10%
GDH-TPI DR: GDH-TPI coupling enzyme inhibitors, dose response, artefact control for M. tuberculosis FBA inhibitor project, biochemical, fluorescence, IC50. shares compounds with FBA Mtb inh. GDH-TPI coupled enzyme assay, artifact counterscreen. IC50, µM. hit rate 79% among 170; call rule not given here
Hits are given with their value. In the library only some 3.2% were active in any assay of this set; here they are far more common. Rule as the data show it, unless noted: active = inhibition above about 27%; inactive = the rest.

How did CCCCCC(=O)Nc1c(-c2ccc(OC)cc2)c(=O)c2ccccc2n1C do in these assays?
Yp Topo-I inh: inactive; TcdB inh: inactive; PrPC surface inh: inactive; FBA Mtb inh: 28.1; GDH-TPI counter-1: inactive; Mtb FBA confirm: 128.3; GDH-TPI counter-2: 104.4

How did COc1ccc(-c2cc3c(=O)n(CC(=O)Nc4ccc(Cl)cc4)nc(C)n3n2)cc1 do in these assays?
Yp Topo-I inh: inactive; TcdB inh: inactive; PrPC surface inh: inactive; FBA Mtb inh: inactive; GDH-TPI counter-1: inactive

Results for O=C(CC1C(=O)NCCN1Cc1ccccc1C(F)(F)F)NCCN1CCOCC1 (stereo unspecified) ?
Yp Topo-I inh: inactive; TcdB inh: inactive; PrPC surface inh: inactive; FBA Mtb inh: inactive; GDH-TPI counter-1: inactive

What do the screens show for `C[C@H]1CN([C@@H](C)CO)C(=O)c2cccc(NC(=O)C3CCOCC3)c2O[C@H]1CN(C)Cc1ccc(Cl)c(Cl)c1`?
TcdB inh: inactive

How did COc1ccccc1C1=NN(C2=NN=C(N)Cc3ncnn32)C(O)(C(F)(F)F)C1 (stereo unspecified) do in these assays?
Yp Topo-I inh: inactive; TcdB inh: inactive; PrPC surface inh: inactive; FBA Mtb inh: 35.0; GDH-TPI counter-1: inactive; Mtb FBA confirm: inactive; GDH-TPI counter-2: inactive

What do the screens show for `CCOC(=O)N1CCN(C(=O)c2ccc3nc(-c4ccccc4)c(-c4ccccc4)nc3c2)CC1`?
Yp Topo-I inh: inactive; TcdB inh: inactive; PrPC surface inh: inactive; FBA Mtb inh: 35; GDH-TPI counter-1: inactive; Mtb FBA confirm: 99; GDH-TPI counter-2: 67

Results for O=C(COc1ccc2c3c(c(=O)oc2c1)CCC3)NCCN1CCOCC1 ?
Yp Topo-I inh: inactive; TcdB inh: inactive; PrPC surface inh: inactive; FBA Mtb inh: inactive; GDH-TPI counter-1: inactive

What do the screens show for `CC(=O)/C=C/c1ccccc1`?
Yp Topo-I inh: inactive; TcdB inh: inactive; PrPC surface inh: inactive; FBA Mtb inh: inactive; GDH-TPI counter-1: inactive

How did COc1ccc(/C=C/c2c(-c3cccc(C)c3)oc3ccc(N4CCOCC4)cc23)cc1 do in these assays?
Yp Topo-I inh: inactive; TcdB inh: inactive; PrPC surface inh: inactive; FBA Mtb inh: 35; GDH-TPI counter-1: inactive; Mtb FBA confirm: 103; GDH-TPI counter-2: 98

How did COc1ccc2c3c([nH]c2c1)[C@@H](CO)N(CC1CCOCC1)CC31CN(C(=O)c2ccc(F)cc2)C1 do in these assays?
TcdB inh: inactive

How did Cc1noc(C)c1NC(=O)N(C)C[C@H]1OCCCC[C@H](C)Oc2ccc(NS(=O)(=O)c3cccs3)cc2C(=O)N([C@H](C)CO)C[C@@H]1C do in these assays?
TcdB inh: inactive

Results for O=C(/C=C/c1ccccc1)NC(=S)NNC(=O)c1cccnc1 ?
Yp Topo-I inh: inactive; PrPC surface inh: inactive; FBA Mtb inh: inactive; GDH-TPI counter-1: inactive

How did CC(=O)c1cc2c(s1)-c1cc(F)ccc1OC2 do in these assays?
Yp Topo-I inh: inactive; TcdB inh: inactive; PrPC surface inh: inactive; FBA Mtb inh: 87; GDH-TPI counter-1: inactive; Mtb FBA confirm: 63; GDH-TPI counter-2: 51

Results for CSc1ccc(/C=C/C(=O)OCC(=O)N2CCCCCC2)cc1 ?
Yp Topo-I inh: inactive; TcdB inh: inactive; PrPC surface inh: inactive; FBA Mtb inh: 81; GDH-TPI counter-1: 43; Mtb FBA confirm: active; GDH-TPI counter-2: active

Results for CC(C#N)(Nc1ccc(Cl)cc1)c1cccnc1 (stereo unspecified) ?
Yp Topo-I inh: inactive; PrPC surface inh: inactive; FBA Mtb inh: 28; GDH-TPI counter-1: inactive; Mtb FBA confirm: active; GDH-TPI counter-2: active

Results for CS(=O)(=O)c1ccc2nc(NC(=O)c3ccccc3)sc2c1 ?
Yp Topo-I inh: inactive; TcdB inh: inactive; PrPC surface inh: inactive; FBA Mtb inh: inactive; GDH-TPI counter-1: inactive

How did CC(=O)Oc1ccc(-c2cc3ccccc3oc2=O)cc1 do in these assays?
Yp Topo-I inh: inactive; TcdB inh: inactive; PrPC surface inh: inactive; FBA Mtb inh: 74.7; GDH-TPI counter-1: 36.5; Mtb FBA confirm: active; GDH-TPI counter-2: active

What do the screens show for `C[C@@H]1CCCCO[C@H](CN(C)C(=O)Nc2ccccc2)[C@@H](C)CN([C@@H](C)CO)C(=O)c2cc(NS(=O)(=O)c3cn(C)cn3)ccc2O1`?
TcdB inh: inactive

How did Cc1cccc(NC(=S)Nc2cccc3ccccc23)c1 do in these assays?
Yp Topo-I inh: inactive; TcdB inh: inactive; PrPC surface inh: inactive; FBA Mtb inh: 47; GDH-TPI counter-1: inactive; Mtb FBA confirm: 143; GDH-TPI counter-2: 112

Results for CCCCN(C)Cc1c(C)[nH]c2ccc(OCC)cc2c1=O ?
Yp Topo-I inh: inactive; TcdB inh: inactive; PrPC surface inh: inactive; FBA Mtb inh: 35; GDH-TPI counter-1: inactive; Mtb FBA confirm: inactive; GDH-TPI counter-2: inactive

What do the screens show for `CO[C@H]1CN(C)C(=O)c2cc(NC(=O)C3CC3)ccc2OC[C@@H](C)N(CC2CCOCC2)C[C@H]1C`?
TcdB inh: inactive

What do the screens show for `C[C@@H]1CCCCO[C@@H](CN(C)C(=O)Nc2ccc3c(c2)OCO3)[C@@H](C)CN([C@H](C)CO)C(=O)c2cc(NS(=O)(=O)c3cccs3)ccc2O1`?
TcdB inh: inactive

Results for CCOC(=O)c1ccc(N2C=C(C(=O)OC)C(c3cccc(O)c3)C(C(=O)OC)=C2)cc1 ?
Yp Topo-I inh: inactive; TcdB inh: inactive; PrPC surface inh: inactive; FBA Mtb inh: 111; GDH-TPI counter-1: inactive; Mtb FBA confirm: 97; GDH-TPI counter-2: 81

Results for CCOC(=O)c1cc(-c2ccccc2)sc1NC(=O)C(C)C ?
Yp Topo-I inh: inactive; TcdB inh: inactive; PrPC surface inh: inactive; FBA Mtb inh: 37; GDH-TPI counter-1: inactive; Mtb FBA confirm: 125; GDH-TPI counter-2: 113

How did C/C=C/c1ccc([C@@H]2[C@@H](CO)N(C(=O)CN3CCOCC3)[C@H]2C#N)cc1 do in these assays?
TcdB inh: inactive
